Experiment in all cases: NCI-60 one-dose screen, 48 h (100 = growth as untreated, 0 = no growth, -100 = all killed)
Holding throughout (details): 10 µM unless noted

The subject of assay [1] is NCI-H23 lung.
Assay [2] relates to NCI-H226 lung.
For assay [3], the system named is NCI-H322M lung.
Assay [4] has as its system HOP-62 NSCLC.
Assay [5] has as its system NCI-H460 lung.
The test system of assay [6] is HOP-92 NSCLC.
The subject of assay [7] is NCI-H522 lung.
Assay [8] concerns A549/ATCC NSCLC.
Assay [9] relates to 786-0 renal.
Assay [10] relates to COLO 205 colon.
For assay [11], the system named is DU-145 prostate.
Assay [12] has as its system K-562 leukemia.
The subject of assay [13] is MALME-3M melanoma.
In assay [14] the test system is MDA-MB-231 breast.
For assay [15], the system named is RXF 393 renal.
Assay [16] deals with SF-268 CNS.
For assay [17], the system named is SF-295 CNS.
Assay [18] deals with SF-539 CNS.
The test system of assay [19] is UACC-257 melanoma.
Assay [20] deals with M14 melanoma.

Drawing on PubChem BioAssay (NCI), this text covers growth for 15 compounds.

Structures are written as SMILES. Compounds without any hit were thinned out: in the full panel of roughly 83,000, 20% have a hit.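 In brief: 96-well plates, 48 h treatment, single concentration, percent growth endpoint.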 A number with no mark means an inactive call. Active and inactive are the calls of the source. How the source made its calls: active means growth percent below 10; inactive means the rest.

Take `Cc1ccc(-c2cn3cc([N+](=O)[O-])ccc3n2)cc1`: the growth in assay [1] is 83.5%; in assay [2] it was 72.2%; in assay [3] it was 95.9%; in assay [4], 91.4%; in [5], 97.6%; in [6] it was 110%. For the same compound, the growth was 71.3% in [7]; 85.5% in assay [8]; 91.9% in assay [9]; 94.4% in assay [10]; 68.8% in assay [11]; 82% in assay [12]. Further, the growth in assay [13] is 103%; in assay [14], 79.1%; in [15], 90.4%; in assay [16] it was 77.3%; in assay [17], 101%; in assay [18], 91.2%. Further, the growth is 87.4% in assay [19] and 72.5% in assay [20].
Take `Cc1cn(C2CC(F)C(CO)O2)c(=O)[nH]c1=O` (centres undefined): the growth was 90.3% in assay [1]; 95.9% in [2]; 85.9% in assay [3]; 88.4% in assay [4]; 51.8% in [5]; 69% in assay [6]. The growth in assay [7] was 86%; in assay [8], 84.7%; in [9], 87.3%; in assay [10], 116%; in assay [11] it was 108%; in assay [12] it was 58.3%. The growth in assay [13] was 85.1%; in [14] it was 98.3%; in assay [16] it was 103%; in assay [17], 76.8%; in [18], 107%; in [19], 91.8%. The growth in assay [20] is 89%.
Turning to `FC(F)(F)c1cn(CCN2CCOCC2)c2ncnc(Cl)c12`, the growth in assay [1] is 66.1%; in assay [2] it was 101%; in [3], 87.4%; in assay [4] it was 55.9%; in assay [5], 84.3%; in assay [6], -62.3% (active). In addition, the growth in [7] is 20.5%; in assay [8] it was 94.5%; in assay [9], 113%; in assay [10], 76.5%; in [11] it was 57.8%; in [13] it was 111%. Moreover, the growth in [14] is 63.8%; in [15] it was 82.9%; in assay [16] it was 67.5%; in assay [17], 96.5%; in [18], 87%; in [19], 84%.
On to `Clc1ccc(CN2COc3c(ccc4cccnc34)C2)cc1Cl`, for which the growth was 13.5% in assay [1]; -11.5% (active) in assay [2]; 12.3% in assay [3]; -2.68% (active) in assay [4]; -26.2% (active) in assay [5]; -9.87% (active) in assay [6]. In addition, the growth in assay [7] is -56.7% (active); in assay [8] it was -4.93% (active); in assay [9], -63.3% (active); in [10], 12%; in [11] it was 6.34% (active); in assay [12] it was -34.2% (active). Besides, the growth in [13] is -11.3% (active); in assay [14], 19.7%; in assay [16] it was -3.19% (active); in [17], -18.6% (active); in [18], -36.7% (active); in assay [19], -35.1% (active). For the same compound, the growth in [20] is -3.94% (active).
Take `O=C(Nc1ccccc1F)Nc1ccccc1Cl`: the growth in [1] was 77.5%; in assay [2] it was 82.9%; in [3] it was 103%; in assay [4] it was 91.7%; in [5], 92.4%; in assay [6], 97.3%. Besides, the growth in assay [7] is 54.9%; in assay [8] it was 88.5%; in [9], 107%; in assay [10] it was 137%; in [11], 103%; in assay [12] it was 55.8%. The growth was 74% in assay [13]; 85.8% in assay [14]; 91% in assay [16]; 81.4% in [17]; 91% in [18]; 96.1% in assay [19]. In [20], the growth was 100%.
As for `CC1(C)N=C(N)N=C(N)N1c1ccc(F)c(C(F)(F)F)c1`, the growth was 29.4% in [1]; 54.1% in assay [2]; 51.9% in [3]; 21.7% in assay [4]; 21.6% in assay [5]; 45.4% in assay [6]. For the same compound, the growth is -8.07% (active) in assay [7]; 9.86% (active) in assay [8]; -4.42% (active) in assay [9]; 79.8% in assay [10]; 38.5% in [11]; 16.9% in assay [12]. Also, the growth in assay [13] is 74.1%; in [14], 73.5%; in assay [16] it was 23.2%; in assay [17], 19.5%; in assay [18] it was 23.2%; in [19], 25.2%. The growth in [20] is 24%.
Take `CCC1CN2C(=N1)c1ccccc1-c1cc(Cl)ccc12` (centres undefined): the growth in assay [1] was 23.4%; in [2], -40.2% (active); in assay [3], 28.3%; in assay [4] it was 5.88% (active); in [5], -18.9% (active); in assay [6] it was -12.2% (active). The growth in assay [7] is -28.5% (active); in assay [8], -21.7% (active); in assay [9], -35.4% (active); in [10] it was 18.4%; in assay [11] it was 17.4%; in assay [12] it was 2.32% (active). The growth was -4.57% (active) in assay [13]; 47.9% in [14]; 25% in assay [16]; 12% in [17]; 17% in assay [18]; -28.8% (active) in assay [19]. The growth in assay [20] was 21.7%.
On to `Nc1c(C(=O)O)[nH]c(=O)[nH]c1=O`, for which the growth in [1] was 103%; in [2] it was 93.8%; in assay [3], 102%; in [4] it was 108%; in [5], 104%; in assay [6], 104%. Also, the growth is 84.3% in [7]; 71.9% in assay [8]; 104% in assay [9]; 115% in assay [10]; 110% in assay [11]; 86.9% in assay [12]. Also, the growth was 110% in [13]; 93.5% in [15]; 98.7% in assay [16]; 99.7% in [17]; 103% in assay [18]; 75.7% in [19]. In assay [20], the growth was 103%.
In the case of `O=C(Cn1c2ccccc2c2ccncc21)N/N=C/c1c[nH]c2ccccc12`, the growth in assay [1] is 48.3%; in [2], 73.3%; in assay [3], 72.8%; in assay [4], 55.5%; in assay [5], 1.47% (active); in [6] it was 61.2%. Further, the growth in assay [7] was 58.8%; in assay [8] it was 25.2%; in assay [9], 44%; in assay [10], 88.2%; in assay [11], 53.5%; in [13] it was 43.7%. Also, the growth was 19.6% in assay [14]; 49.2% in assay [15]; 71.4% in [16]; 87.5% in [17]; 86.4% in assay [18]; 88.3% in [19].
For the compound `CCC(C)Nc1ccc(N)cc1` (centres undefined), the growth is 5.04% (active) in [1]; 42.5% in [2]; 53.3% in assay [3]; 11.6% in assay [4]; 9.41% (active) in assay [5]; -24.5% (active) in assay [6]. In addition, the growth was -25.2% (active) in assay [7]; 11.8% in assay [8]; -35.8% (active) in [9]; -57.2% (active) in assay [10]; 32.1% in assay [11]; 3.79% (active) in [12]. Besides, the growth in assay [13] was -15.6% (active); in assay [14] it was 4.8% (active); in [16] it was 47%; in [17], 11.4%; in assay [18], 47.5%; in assay [19], -43.1% (active). The growth in [20] was 31.9%.
Consider `COc1cc(NC(=O)c2cc(OC)c3ccn(C)c3c2)cc2c1C[C@]1(C)CC[C@@H](O)C(C)(C)[C@H]1O2`, for which the growth in assay [1] was 79.9%; in assay [2], 106%; in assay [3] it was 90.4%; in assay [4], 46.1%; in assay [5], 49.2%; in assay [6] it was 44.6%. Further, the growth in [7] is 76.1%; in assay [8] it was 63.6%; in assay [9] it was -1.08% (active); in [10] it was 51.7%; in assay [11], 71.5%; in assay [12], 20.2%. The growth in assay [13] is 49.9%; in assay [14] it was 57.7%; in assay [16], 66.7%; in assay [17] it was -39.6% (active); in assay [18], 20.3%; in assay [19] it was 62.2%. Further, the growth in [20] was 23.7%.
Consider `COc1cc2ncnc(Oc3ccc(NC(=O)Nc4ccc(CN5CCOCC5)c(C(F)(F)F)c4)c4ccccc34)c2cc1OC`, for which the growth in assay [1] was 16.8%; in assay [2] it was 1.53% (active); in assay [3], 19.3%; in [4], 66.8%; in assay [5], 25.4%; in assay [6], -2.3% (active). Besides, the growth in assay [7] is 19.8%; in assay [8], 23.1%; in [9], 37.1%; in assay [10], 13.4%; in [11] it was 32.6%; in assay [13], -11.1% (active). Also, the growth in assay [14] was 51.2%; in assay [15], 20.8%; in assay [16], 23.3%; in [17] it was 40.6%; in assay [18], 55.4%; in assay [19], 21.1%.
For the compound `CCCCCn1ncc(-c2c(O)c(O)cc3c(O)c(-c4c(C)cc5c(-c6cnn(CCCCC)n6)c(O)c(O)cc5c4O)c(C)cc23)n1`, the growth is -15.1% (active) in [1]; -3.01% (active) in [2]; 33.7% in [3]; 4.15% (active) in assay [4]; -3.01% (active) in assay [5]; -23.8% (active) in assay [6]. The growth is -56.2% (active) in assay [7]; 6.6% (active) in [8]; -10.2% (active) in assay [9]; -6.73% (active) in assay [10]; 22.9% in [11]; 27% in assay [13]. In addition, the growth in [14] is 32.9%; in assay [15], -4.68% (active); in assay [16], 5.18% (active); in [17] it was 10%; in [18], 3.31% (active); in assay [19] it was 16.2%. In addition, in [20], the growth is -20.8% (active).
Take `CN[C@@H](CCCNC(N)=NC/C=C(/C)CCC=C(C)C)C(=O)N(C)[C@@H](CCCNC(N)=NCC=C(C)C)C(=O)N[C@H](C)[C@H](OS(=O)(=O)O)c1ccc(OS(=O)(=O)O)c(COS(=O)(=O)O)c1`: the growth in [1] was 99.9%; in assay [2], 89.1%; in [3], 102%; in assay [4], 102%; in assay [5], 110%; in assay [6], 100%. The growth was 83.9% in [7]; 89.7% in assay [8]; 97.1% in [9]; 108% in [10]; 108% in assay [11]; 110% in assay [12]. The growth in assay [13] was 117%; in assay [14], 95.5%; in assay [15], 102%; in assay [16], 101%; in assay [17], 112%; in [18] it was 104%. For the same compound, the growth in [19] is 92.5%; in assay [20] it was 105%.
Turning to `O=[N+]([O-])c1ccc(NS(=O)(=O)c2ccccc2)c2ccccc12`, the growth in assay [1] was 34.3%; in [2] it was 59.4%; in [3] it was 71.9%; in assay [4], 50.6%; in assay [5], 38.2%; in assay [6] it was 1.99% (active). Moreover, the growth is 18.2% in [7]; 57.1% in assay [8]; 51.5% in assay [9]; 59.1% in assay [10]; 62.4% in [11]; 18.8% in assay [13]. The growth in [14] is 70.1%; in [15], 41.6%; in assay [16] it was 42.3%; in assay [17] it was 43%; in assay [18] it was 45.1%; in assay [19] it was 16.3%. In [20], the growth was 41%.
